# Results from PubChem BioAssay AID1347420 (Sanford-Burnham Center for Chemical Genomics, 2020).
# In all, about 1,300 compounds went through this assay and about 980 (75%) were called active. About 4% were inconclusive and are not listed. This is one part of the list.
# Biological target: Sulfhydryl oxidase 1 (Homo sapiens) (UniProt O00391)
# Test: inhibition of human sulfhydryl oxidase QSOX1 – biochemical, HyperBlu H2O2 luminescence, HTS, primary screen (AID 1347420); note: values above 100% were filed as inconclusive
# Settings: recombinant QSOX1, HyperBlu H2O2 luminescence, at 12.5 µM, active compounds read high; active = any value above zero unless noted
# Chain of Sulfhydryl oxidase 1 (Homo sapiens) (O00391 whole entry, looked up): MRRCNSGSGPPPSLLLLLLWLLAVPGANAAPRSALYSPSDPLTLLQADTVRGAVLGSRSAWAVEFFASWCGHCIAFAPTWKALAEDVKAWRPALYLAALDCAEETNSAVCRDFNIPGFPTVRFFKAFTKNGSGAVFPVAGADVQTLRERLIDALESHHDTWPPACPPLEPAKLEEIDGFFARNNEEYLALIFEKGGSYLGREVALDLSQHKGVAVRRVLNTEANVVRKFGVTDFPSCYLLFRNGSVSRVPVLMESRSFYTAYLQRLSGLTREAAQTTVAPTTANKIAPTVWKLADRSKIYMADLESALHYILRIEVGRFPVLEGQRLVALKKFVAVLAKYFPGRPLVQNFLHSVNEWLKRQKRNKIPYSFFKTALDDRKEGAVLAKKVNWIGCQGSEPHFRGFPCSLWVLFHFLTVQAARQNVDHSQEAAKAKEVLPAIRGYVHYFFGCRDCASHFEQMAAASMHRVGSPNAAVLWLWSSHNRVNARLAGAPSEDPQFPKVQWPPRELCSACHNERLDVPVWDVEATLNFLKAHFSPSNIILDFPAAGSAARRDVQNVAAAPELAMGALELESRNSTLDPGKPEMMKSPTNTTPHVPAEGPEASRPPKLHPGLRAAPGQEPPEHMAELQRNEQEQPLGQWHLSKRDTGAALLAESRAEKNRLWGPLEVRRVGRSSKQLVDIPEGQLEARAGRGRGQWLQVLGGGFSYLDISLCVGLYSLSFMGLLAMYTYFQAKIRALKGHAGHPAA
row,Compound,inhibition
1,C[C@@H]1O[C@@H](O[C@H]2C[C@@H](O)[C@]3(CO)[C@@H]4C(CC[C@]3(O)C2)[C@@]2(O)CC[C@H](C3COC(=O)C3)[C@@]2(C)C[C@H]4O)[C@H](O)[C@H](O)[C@H]1O (some centres not stated),24.8% (active)
2,C=CCN(C1=NCCN1)c1c(Cl)cccc1Cl,9.6% (active)
3,Fc1ccc(C(OCCN2CCN(CCCc3ccccc3)CC2)c2ccc(F)cc2)cc1,14.6% (active)
4,Cc1ccc(S(=O)(=O)N[C@@H](CCCCN)C(=O)CCl)cc1,11.5% (active)
5,c1ccc(C2(c3ccccc3)CC2C2=NCCN2)cc1 (configuration not stated),6.4% (active)
6,NC(=O)CN1CCCC1=O,1% [setting not given] (active)
7,CN1C[C@H](CNC(=O)OCc2ccccc2)C[C@@H]2c3cccc4c3c(cn4C)C[C@H]21,6.1% [setting not given] (active)
8,Cn1cnc(CCN)c1,10.9% (active)
9,NC(N)=NOCC[C@H](N)C(=O)O,-0.8% [setting not given] (inactive)
10,NCC(CC(=O)O)c1ccc(Cl)cc1 (configuration not stated),0% [setting not given] (inactive)
11,COc1ccc2[nH]c3c(c2c1)CCNC3,40.5% (active)
12,CCCN(CCC)[C@H]1CCc2c(F)ccc(O)c2C1,17.9% (active)
13,Cc1cccc(C)c1NC1=NCCCS1,12.9% [setting not given] (active)
14,CN1C(=O)CCS(=O)(=O)C1c1ccc(Cl)cc1 (configuration not stated),18.9% (active)
15,C=CCN1CC[C@]23CCCCC2[C@H]1Cc1ccc(O)cc13 (some centres not stated),6% [setting not given] (active)
16,CCCN1CCC[C@@H]2Cc3[nH]ncc3C[C@H]21,5.1% (active)
17,CCCN(CCC)[C@@H]1CCc2ccc(O)cc2C1,10.7% (active)
18,CCC1(c2ccc(N)cc2)CCC(=O)NC1=O (configuration not stated),27.6% [setting not given] (active)
19,COc1cc(CC(C)N)c(OC)cc1I (configuration not stated),7.8% [setting not given] (active)
20,CCn1cnc2c(Nc3cccc(Cl)c3)nc(N[C@@H]3CCCC[C@@H]3N)nc21,10.8% (active)
21,COc1ccc2c(c1O)-c1cccc3c1[C@@H](C2)N(C)CC3,39% (active)
22,O=[N+]([O-])c1cc(O)c(O)c([N+](=O)[O-])c1,84.7% (active)
23,CC(N)Cc1c[nH]c2ccc(OCc3cccs3)cc12 (configuration not stated),-4.1% [setting not given] (inactive)
24,CC1=NN=C(c2ccc(N)cc2)c2cc3c(cc2C1)OCO3,11% (active)
25,NC(Cc1ccc(N(CCCl)CCCl)cc1)C(=O)O (configuration not stated),85.8% (active)
26,CC(=O)NBr,9.5% (active)
27,N=C(N)c1ccc(CS(=O)(=O)F)cc1,7.2% (active)
